Molecules are shown by their SMILES. The panel holds about 83,000 compounds, 20% with a hit somewhere; the sample as a whole holds those more often.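 Cell lines were cultured in 96-well plates, exposed to a single compound concentration, and assessed for percent growth 48 hours later.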 Activity calls are given as the source filed them.

The subject of the assay is HT29 colon. Description: NCI-60 one-dose screen, 48 h (100 = growth as untreated, 0 = no growth, -100 = all killed). The conditions noted are these: 10 µM unless noted. The method, then: Growth inhibition of the HT29 human tumor cell line is measured as a screen for anti-cancer activity. Cells are grown in 96 well plates and exposed to the test compound for 48 hours. Compounds are tested at a single concentration, which is 10^-5 M for most compounds. The reported endpoint is percent growth (GI% or GIPRCNT), where numbers from 0 - 100% represent growth inhibition, and numbers from -100% - 0 represent cell death. For example, a value of 40 represents 60% growth inhibition. A value of 0 means no net growth occurred over the course of the experiment. A value of -40 indicates 40% of cells at the beginning of the experiment died by the end of the experiment. A value of -100 means all cells are dead at the end of the experiment.
NCI-60 Human Tumor Cell Lines Screen was performed using the standard one-dose NCI protocol, which is described in more detail at https://dtp.cancer.gov/discovery_development/nci-60/default.htm.
Compounds with GIPRCNT values below 10 were considered active. Activity score was based on GIPRCNT using the following formula: […]
Score is 0 for GIPRCNT values of 100 or above, 50 for GIPRCNT values of 0, and 100 for GIPRCNT values of -100.
Consider `COc1ccc(-c2cn3c(-c4ccc(OC)cc4)cnc3c(Oc3ccc4c(C)cc(=O)oc4c3)n2)cc1`, for which the growth is 25.4% (inactive).

`CC(=O)Oc1ccc(Nc2c3ccccc3nc3ccccc23)cc1`: the growth was -38.4% (active). For `C[C@@H]1CC[C@@H]2[C@@H]1[C@H](OC(=O)/C=C/c1ccccc1)[C@]1(c3ccccc3)C[C@@H](OC(=O)CO)[C@@]2(C)O1` the value was 92.2% (inactive); for `O=C1c2c[n+](Cc3ccccc3)ccc2-c2nc3ccccc3c3ccnc1c23`, -25% (active); for `C#Cc1nc2ccccc2c(=O)[nH]1`, -55.2% (active).

In the case of `Cc1cc(=O)oc2cc(Oc3nc(-c4ccc(Cl)cc4)cn4c(-c5ccc(Cl)cc5)cnc34)ccc12`, the growth was 47.7% (inactive). For `NC(=S)N/N=C/c1ccc(OCc2ccccc2)cc1` the value was 47.7% (inactive); for `COc1ccc(/C=c2/c(=O)[nH]c3nc4sc(C)c(C)c4c(=O)n23)cc1`, 88.1% (inactive); for `COc1ccc(/C=N\NC(=O)CN2CCN(c3cc4c(cc3F)c(=O)c(C(=O)N/N=C/c3ccc(OC)cc3)cn4C3CC3)CC2)cc1`, 90.2% (inactive). For the compound `O=C1Nc2ccccc2/C1=C/C(=N/c1nnc(-c2ccc(Cl)cc2)s1)c1ccccc1`, the growth is -56.3% (active). On to `CCOC(=O)c1nc(Nc2cc(C)[nH]n2)c2ccccc2n1`, for which the growth is 103% (inactive). For `O=C(O)c1ccc2c(c1Sc1ccccc1)C(=O)c1ccccc1C2=O` the value was 96% (inactive). For `COCCCN=C(N)c1ccc(NC(=O)c2ccc(C(=O)Nc3ccc(C(N)=NCCCOC)cc3)cc2)cc1` the value was 110% (inactive); for `CS(CCCCN=C=S)=NC(=O)c1c(F)c(F)c(F)c(F)c1F` (stereo not given), 57.6% (inactive). For the compound `CC(C)[C@@H]1CC[C@]2(C(=O)NCCCCN=C(N)N)CC[C@]3(C)[C@H](CC[C@@H]4[C@@]5(C)CCC(=O)C(C)(C)[C@@H]5CC[C@]43C)[C@@H]12`, the growth is 40.2% (inactive). Regarding `C=C(C[n+]1ccccc1)[C@@H]1CC[C@]2(C(=O)OC)CC[C@]3(C)[C@H](CC[C@@H]4[C@@]5(C)CC[C@H](O)C(C)(C)[C@@H]5CC[C@]43C)[C@@H]12`, the growth is 94.5% (inactive). As for `O=C1CC(c2nc3ccccc3[nH]2)CN1C1CCCCC1` (stereo not given), the growth was 102% (inactive).

As for `NCCN1CCN(c2nccc(-c3ccc4ccccc4c3)n2)CC1`, the growth is -33.6% (active). For `COc1ccc(S(=O)(=O)NCCCNc2nccc(-c3c(-c4cccc(N)c4)nc4sccn34)n2)cc1` the value was 59.7% (inactive). For `CNc1nc(C)c(-c2nc(Nc3cccc(S(N)(=O)=O)c3)ncc2F)s1` the value was 0.997% (active); for `C=C1CCC2C3(C)COC(C)(C)OC3CCC2(C)C1C/C=C1/C(=O)OCC1OC(C)=O` (stereo not given), 18.4% (inactive).

On to `O=C1Nc2ccc(Br)cc2C12CC(c1ccccc1)=NN2` (stereo not given), for which the growth was 12.1% (inactive). In the case of `COc1ccc(-c2cc(-c3cccnc3)nc3sc4c(=O)n(-c5ccc(C)cc5)nnc4c23)cc1OC`, the growth is 105% (inactive). As to `Nc1c(C(=O)Nc2cccc3c2OCCO3)sc2nc3c(cc12)CN(Cc1ccccc1)CC3`, the growth was 35.3% (inactive). Under `COc1cc(OC)c(/C=C/S(=O)(=O)Cc2cnc(OC)c(N)c2)c(OC)c1` stands 0.841% (active); under `CCOC(=O)N1CCN(c2nc(Nc3cc(C)[nH]n3)c3ccccc3n2)CC1`, 22.6% (inactive); under `COc1cc2c(c(OC)c1OC)-c1ccc(N=NC(N)=S)c(=O)cc1[C@@H](NC(C)=O)CC2`, -2.5% (active). Consider `Cc1cc(=O)oc2cc(Oc3nc(-c4cccs4)cn4c(-c5cccs5)cnc34)ccc12`, for which the growth is 46.6% (inactive). For `CCCCNc1ccc2c3c1cccc3c(=O)n1c3ccccc3nc21` the value was 80.4% (inactive); for `O=C(CN1CCN(c2cc3c(cc2F)c(=O)c(C(=O)O)cn3C2CC2)CC1)Nc1cc(=O)[nH]c(=O)[nH]1`, 102% (inactive); for `CC[C@H](Nc1ncnc(N)c1C(N)=O)c1nc2cccc(NCc3ccc(C(=O)NO)cc3)c2c(=O)n1-c1ccccc1`, 88.7% (inactive). As for `CC/C=C\C[C@H](O)C/C=C1/C(=O)C=C[C@@H]1C/C=C\CCCC(=O)OC(C)C`, the growth is -49.7% (active). For the compound `CCOC(=O)c1c2c(n3ccc(NC(=O)CCN4CCCCC4)cc13)C(=O)c1ncccc1C2=O`, the growth was -61.5% (active). For `Cc1cccc(NC(=O)c2sc3nc4c(cc3c2N)C(=O)CCC4)c1` the value was 11.7% (inactive).

Take `COc1ccc(C(=O)c2sc3nc4c(c(C(F)(F)F)c3c2N)CN(C(C)=O)CC4)cc1OC`: the growth was 95% (inactive). Under `COc1ccc(-c2cc(-c3ccc(N(C)C)cc3)nc(NC(=O)c3ccncc3)n2)cc1` stands 106% (inactive). Take `COc1cnc2c(c1)C(=O)c1c-2n(CCCN2CCNCC2)c(=O)c2cc([N+](=O)[O-])ccc12`: the growth was -80% (active). For `CC/C=C\C[C@H](O)C/C=C1/C(=O)C=C[C@@H]1C/C=C\CCCC(=O)NC`, the growth was 0.814% (active).

For the compound `C[C@]12C[C@@H](c3ccoc3)OC(=O)[C@@H]1CC[C@]1(C)[C@@H]2CC[C@@H](O)[C@]1(C)O`, the growth was 68.3% (inactive).

`C/C(Cc1ccc(Cl)cc1)=C(\c1ccc(OCCN2CCCCCC2)cc1)c1ccc(OC(=O)C2CCCCC2)cc1`: the growth was 18.4% (inactive).

(Values after PubChem BioAssay (NCI).)
